From PubChem BioAssay come the findings set out here.

“And” between values parts separate entries of the source, which are not always exact repeats. Equal entries are not always repeated. Results filed as inconclusive are left out. Some compounds were tested as several samples or in several runs, with calls that do not always agree. The source made the active and inactive calls.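 Rule for the calls, unless noted: active = normalized viability below 100% at a tested concentration; inactive = the rest.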

Assay [1] can be described thus: viability loss in pontine glioma line – cell-based, SU-DIPG-XXV, MIPE5.0, CellTiter-Glo, qHTS, dose response (AID 1347065; cut-off not given, nearly all actives have AC50 up to about 26 µM;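 note: cells exposed to compound for 48 hours before ATP readout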). The conditions noted are these: CellTiter-Glo ATP luminescence. In general terms: ATP-based viability assays read luminescence as a measure of living cells.
Assay [2] can be described thus: growth inhibition of DIPG cells – cell-based, MIPE4.0 library, CellTiter-Glo luminescence, qHTS (AID 1347066; cut-off not given, nearly all actives have AC50 up to about 30 µM;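 note: cells exposed to compound for 48 hours before readout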). The conditions noted are these: SU-DIPG-VI viability, CellTiter-Glo ATP luminescence.
A short description of assay [3]: JHH-DIPG-1 glioma cell viability, MIPE5.0 library, CellTiter-Glo luminescence, qHTS (AID 1347067; cut-off not given, nearly all actives have AC50 up to about 26 µM;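 note: cells exposed to compound for 48 hours before readout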). The settings on record: JHH-DIPG-1 glioma viability, CellTiter-Glo ATP luminescence.
Assay [4] can be described thus: growth inhibition of DIPG cells – cell-based, MIPE5.0 library, qHTS (AID 1347068; cut-off not given, nearly all actives have IC50 up to about 30 µM;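 for IC50: cells exposed to compound for 48 hours before viability readout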). The conditions noted are these: SU-DIPG-XXV viability. (Quantitative high-throughput screening tests each substance at several concentrations.)
Assay [5] is described as follows: viability loss with induced miR-34 in A549 – imaging, A549 dox-inducible miR-34, nuclei and caspase counts, primary screen (AID 1347080;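 active = compounds whose cell count with miR-34 switched on is under 0.7 times the count with it off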). The conditions noted are these: A549 miR-34 inducible, Hoechst nuclei count, 48 h.
The nature of assay [6]: MELAS cybrid and Rieske KO viability enhancers – cell-based, MELAS cybrids, Rieske KO mouse fibroblasts, CellTiter-Glo, primary screen (AID 1508586;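 active = mean z-score across replicates of 1.96 or higher in either the MELAS or the Rieske mutant cell line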;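 note: z relative to plate mean and SD of compound and empty wells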). The settings on record: low glucose.
A short description of assay [7]: blockers of cellular phospholipid synthesis – cell-based, LOPAC library, screen 4, primary screen (AID 1347384; call rule not given here). The settings on record: animal cells, phospholipid biosynthesis inhibition screen; at 10 µM.
Assay [8] can be described thus: compounds altering HSF1 focus formation in cells – imaging, Selleck Cancer Library (AID 1347162; in the data active = plate-normalised HSF1 focus index below about 0.46). The conditions noted are these: human cells, HSF1 nuclear foci imaging, at 10 µM; SSMD: measured here: HSF1 foci SSMD mean; cell count: measured here: cell number; plate-normalised HSF1 focus index: stronger effect = lower value.
A short description of assay [9]: chitosan synthesis blockers in C. neoformans – flow cytometry, Cibacron Brilliant Red staining (AID 1347148; call rule not given here;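 note: compound exposure lasted three days at 37 degrees C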). The settings on record: Cryptococcus neoformans chitosan, stronger effect = lower value; at 10 µM unless noted. Background: Flow cytometry measures light scatter and fluorescence of single cells or particles in a stream.
A short description of assay [10]: drug combination growth inhibition, ovarian cancer – cell-based, oncology-focused library, rucaparib conditional, profiling panel (AID 1508598). The conditions noted are these: patient-derived ovarian cancer cells, CellTiter-Glo viability, 144 h, stronger effect = lower value.
[11] abbreviates: MELAS cybrid survival, CellTiter-Glo 48 h, stronger effect = higher value.
[12] abbreviates: Rieske KO mouse fibroblast survival, CellTiter-Glo 72 h.

Usually AC50 stands for the concentration giving half of the maximal activity seen. For orientation: IC50 means the concentration that inhibits the measured activity by half. As usually defined, the viability is a read-out of living cells in per cent, often relative to untreated cells.

As to `NCC1CCC(C(=O)O)CC1` (configuration not stated), the outcome in assay [1], in assay [2], in assay [3] and in [4] was inactive. Besides, the fold change was 0.928 (inactive) and 0.834 (inactive) in [5] (stronger effect = lower value, cell number ratio, induced over uninduced); 1.25 and 2.45 in assay [5] (measured here: relative caspase fold change +Dox/-Dox). The cell count in assay [5] (measured here: total cells with miR-34 induction, stronger effect = lower value) was 8960 and 11200; in [5] (measured here: total cells without miR-34 induction) it was 9660 and 13500. For the same compound, the values for the z-score in assay [6] (setting [11]) and in [6] (setting [12]) were -0.244 (inactive) and -0.313, respectively.
Turning to `CCOC(=O)c1ncn2c1CN(C)C(=O)c1cc(F)ccc1-2`, the outcome in assay [1], in assay [2], in assay [3], in assay [4] and in assay [7] was inactive. Also, the z-score was 0.109 (inactive) and 0.0778 (inactive) in assay [6] (setting [11]); 0.977 and -0.775 in assay [6] (setting [12]).
As to `COc1cccc2c1C(=O)c1c(O)c3c(c(O)c1C2=O)C[C@@](O)(C(=O)CO)C[C@@H]3O[C@H]1C[C@H](N)[C@H](O)[C@H](C)O1`, the AC50 in assay [1] is 1180 nM (active); in assay [2], 2350 nM (active); in [3], 1050 nM (active). Moreover, in [4], the IC50 is 7420 nM (active). In [8], this compound gave an SSMD of -18.3. Also, the cell count in assay [8] was determined as 7010. The plate-normalised HSF1 focus index in assay [8] was 0.0593 (active). The z-score was 0.616 (inactive) and 7.1 (active) in assay [6] (setting [11]); -1.64 and -0.526 in assay [6] (setting [12]).
Consider `CCN1CCCC1CNC(=O)c1cc(S(=O)(=O)CC)c(N)cc1OC` (configuration not stated), for which the call in assay [1], in assay [2], in assay [3], in assay [4] and in assay [7] was inactive. The z-score in assay [6] (setting [11]) was -0.415 (inactive) and 0.449 (inactive); in assay [6] (setting [12]) it was 0.177 and 0.21.
For `CCOC(=O)C(C)(C)Oc1ccc(Cl)cc1`, the compound was called inactive in [1], in [2], in assay [3], in [4] and in assay [7]. The fold fluorescence in assay [9] was 5.04 (inactive). Besides, the z-score was 0.307 (inactive) and -1.09 (inactive) in assay [6] (setting [11]); -0.506 and -1.36 in assay [6] (setting [12]).
Regarding `CCCCCN(C)CCC(O)(P(=O)(O)O)P(=O)(O)O`, the call in [1], in assay [2], in assay [3], in assay [4] and in [7] was inactive.
For `Cn1nnc2c(C(N)=O)ncn2c1=O`, the compound was called inactive in assay [1], in assay [2], in assay [3] and in assay [4]. The compound further came in with an SSMD in [8] of 1.56. Also, in [8], the cell count came out at 7070. Moreover, the plate-normalised HSF1 focus index in assay [8] was 1.09 (inactive). Besides, the z-score is -0.452 (inactive) and 0.68 (inactive) and -0.709 (inactive) in [6] (setting [11]); 0.371 and -0.0371 and -0.913 in assay [6] (setting [12]). Besides, the viability in assay [10] (at 0.000305 µM, OCI-C5x cells, with rucaparib 10 µM, 100% = cells with rucaparib alone) is 103% (inactive); in assay [10] (at 0.000305 µM, OCI-C5x cells, without rucaparib), 108% (inactive); in [10] (at 0.000305 µM, OCI-P5x cells, with rucaparib 20 µM, 100% = cells with rucaparib alone), 91% (active); in [10] (at 0.000305 µM, OCI-P5x cells, without rucaparib), 88.3% (active); in [10] (at 0.00122 µM, OCI-C5x cells, with rucaparib 10 µM, 100% = cells with rucaparib alone), 103% (inactive); in assay [10] (at 0.00122 µM, OCI-C5x cells, without rucaparib), 109% (inactive). The viability in assay [10] (at 0.00122 µM, OCI-P5x cells, with rucaparib 20 µM, 100% = cells with rucaparib alone) is 108% (inactive); in assay [10] (at 0.00122 µM, OCI-P5x cells, without rucaparib) it was 98.5% (active); in assay [10] (at 0.00488 µM, OCI-C5x cells, with rucaparib 10 µM, 100% = cells with rucaparib alone), 113% (inactive); in assay [10] (at 0.00488 µM, OCI-C5x cells, without rucaparib), 110% (inactive); in assay [10] (at 0.00488 µM, OCI-P5x cells, with rucaparib 20 µM, 100% = cells with rucaparib alone) it was 110% (inactive); in assay [10] (at 0.00488 µM, OCI-P5x cells, without rucaparib) it was 101% (inactive). Besides, the viability is 118% (inactive) in assay [10] (at 0.0195 µM, OCI-C5x cells, with rucaparib 10 µM, 100% = cells with rucaparib alone); 108% (inactive) in [10] (at 0.0195 µM, OCI-C5x cells, without rucaparib); 106% (inactive) in assay [10] (at 0.0195 µM, OCI-P5x cells, with rucaparib 20 µM, 100% = cells with rucaparib alone); 106% (inactive) in assay [10] (at 0.0195 µM, OCI-P5x cells, without rucaparib); 102% (inactive) in assay [10] (at 0.0781 µM, OCI-C5x cells, with rucaparib 10 µM, 100% = cells with rucaparib alone); 101% (inactive) in assay [10] (at 0.0781 µM, OCI-C5x cells, without rucaparib). Also, the viability in [10] (at 0.0781 µM, OCI-P5x cells, with rucaparib 20 µM, 100% = cells with rucaparib alone) was 112% (inactive); in [10] (at 0.0781 µM, OCI-P5x cells, without rucaparib) it was 104% (inactive); in [10] (at 0.313 µM, OCI-C5x cells, with rucaparib 10 µM, 100% = cells with rucaparib alone), 101% (inactive); in assay [10] (at 0.313 µM, OCI-C5x cells, without rucaparib), 104% (inactive); in [10] (at 0.313 µM, OCI-P5x cells, with rucaparib 20 µM, 100% = cells with rucaparib alone) it was 111% (inactive); in assay [10] (at 0.313 µM, OCI-P5x cells, without rucaparib), 109% (inactive). For the same compound, the viability in [10] (at 1.25 µM, OCI-C5x cells, with rucaparib 10 µM, 100% = cells with rucaparib alone) was 108% (inactive); in assay [10] (at 1.25 µM, OCI-C5x cells, without rucaparib) it was 90.4% (active); in assay [10] (at 1.25 µM, OCI-P5x cells, with rucaparib 20 µM, 100% = cells with rucaparib alone) it was 106% (inactive); in [10] (at 1.25 µM, OCI-P5x cells, without rucaparib), 110% (inactive); in assay [10] (at 5 µM, OCI-C5x cells, with rucaparib 10 µM, 100% = cells with rucaparib alone), 96.4% (active); in [10] (at 5 µM, OCI-C5x cells, without rucaparib), 92.7% (active). Also, the viability in assay [10] (at 5 µM, OCI-P5x cells, with rucaparib 20 µM, 100% = cells with rucaparib alone) is 95.5% (active); in assay [10] (at 5 µM, OCI-P5x cells, without rucaparib), 114% (inactive).
